Here are results for 40 molecules from PubChem BioAssay (NCATS).

Molecules are shown by their SMILES. A number with no mark means an inactive call. Where a call stands in place of a potency, no number is given. Activity calls are given as the source filed them. Calls follow the shape of the dose curve; as a rule, active = well fitted activation curve with a large enough effect; inconclusive = small, poorly fitted or top-dose-only effect; inactive = no such curve, though single readings can be large or run the other way.
Potency is read from the fitted curve at half-maximal effect.

Chain of Cytochrome P450 3A4 (Homo sapiens) (P08684 whole entry, looked up): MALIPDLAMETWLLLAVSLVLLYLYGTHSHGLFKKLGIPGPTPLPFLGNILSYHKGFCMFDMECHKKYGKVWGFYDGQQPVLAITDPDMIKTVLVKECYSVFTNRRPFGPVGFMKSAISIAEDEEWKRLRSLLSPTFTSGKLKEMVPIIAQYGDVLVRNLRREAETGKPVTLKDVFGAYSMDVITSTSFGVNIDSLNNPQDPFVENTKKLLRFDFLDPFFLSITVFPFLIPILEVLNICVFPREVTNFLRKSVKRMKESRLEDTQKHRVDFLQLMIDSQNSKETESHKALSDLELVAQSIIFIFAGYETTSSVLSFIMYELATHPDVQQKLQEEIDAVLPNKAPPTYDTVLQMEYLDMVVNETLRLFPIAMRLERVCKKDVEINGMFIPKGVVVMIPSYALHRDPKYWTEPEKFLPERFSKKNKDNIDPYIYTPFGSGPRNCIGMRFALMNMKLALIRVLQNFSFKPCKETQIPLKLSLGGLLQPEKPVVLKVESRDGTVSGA

The assay addresses Cytochrome P450 3A4 (Homo sapiens) (UniProt P08684). The experiment in a line: qHTS Assay for Activators of Cytochrome P450 3A4 (AID 885). Also: nearly all actives have a fitted effect of over 65% in size. The conditions noted are these: recombinant CYP3A4, Luciferin-PPXE luminescence, 60 min; series mostly up to 57.1 µM. On the procedure: NIH Molecular Libraries Screening Centers Network [MLSCN]
NIH Chemical Genomics Center [NCGC]
The P450 gene superfamily is involved in the metabolism and clearance of xenobiotics. This assay used human CYP3A4 to measure the dealkylation of luciferin-6' phenylpiperazinylyl (Luciferin-PPXE; […]) to luciferin. The luciferin is then measured by luminescence after the addition of a luciferase detection reagent. Luciferin-PPXE concentration in the assay was equal to its KM for CYP3A4. Inhibitors and some substrates limit the production of luciferin, and decrease measured luminescence; activators increase the production of luciferin and luminescence.
NCGC Assay Protocol Summary:
Two uL of enzyme and substrate mix (final concentrations: 20nM CYP3A4, 25uM Luciferin-PPXE, 200mM KPO4) were dispensed into a white, solid bottom 1536-well microtiter plate. 23nL of compound was transferred by a pin tool. The plate was incubated at RT for 10 min. Two uL of an NADPH regeneration solution (Promega supplied reagent) was dispensed and the reaction was allowed to continue for 60 min at RT. Then the reaction was stopped by reconstituted luciferin detection buffer. After another 20 min of incubation the plate was read on the ViewLux (Perkin Elmer) at 60 sec exposure and 2x2 binning. This protocol was carried out with Promega-Glo reagents and further information can be found at http://www.promega.com/tbs/tb325/tb325.pdf. Data were normalized to the to AC100 inhibition (57 uM ketoconazole).
Keywords: P450, CYP2D6, Luciferase, MLSMR, MLSCN, NIH Roadmap, qHTS, NCGC
Consider `O=C(O)C1=CCCN(CCOC(c2ccc(C(F)(F)F)cc2)c2ccc(C(F)(F)F)cc2)C1`, for which the Potency result was “inactive”.

For `Cc1ccccc1N`, the Potency result was “inactive”.

Turning to `CC(C)(O)/C=C\C(=O)[C@](C)(O)[C@H]1[C@H](O)C[C@]2(C)[C@@H]3CC=C4[C@@H](C=C(O)C(=O)C4(C)C)[C@]3(C)C(=O)C[C@@]12C`, the activity change, positive = activation is -93.2% [at 11.4 µM].

For `CN1Cc2c(ccc3c2OCO3)[C@@H]2[C@@H](O)Cc3cc4c(cc3[C@@H]21)OCO4`, the Potency result was “inactive”.

For the molecule `N#C/C(=C\c1ccc(O)cc1)C(=O)O`, the Potency result is “inactive”.

With `Clc1ccccc1-c1cncnc1NCCc1cnc[nH]1`, the Potency entry was “inactive”.

For the molecule `COC1=CC23CCCN2CCc2cc4c(cc2C3C1O)OCO4` (stereo not given), the Potency entry was “inactive”.

On to `CCCCCCCCCc1ccc(O)cc1`, for which the Potency entry is “inactive”.

As for `Cc1nnc2ccc(-c3cccc(C(F)(F)F)c3)nn12`, the Potency entry is “inactive”.

On to `CC1=C2CCC3C4CCC(=O)[C@@]4(C)CCC3[C@]2(C)CCC1=O` (stereo not given in full), for which the Potency result is “inactive”.

For the molecule `CCOCN(C(=O)CCl)c1c(C)cccc1CC`, the Potency is 15.8 µM (active).

With `N#Cc1ccc(CN2CCCC3(CCN(C(=O)Oc4ccccc4)CC3)C2)cc1`, the Potency result was “inactive”.

Take `O=C(c1csnn1)N1CCC2(CC1)CN(Cc1ccncc1)C2`: the Potency result was “inactive”.

Turning to `CCN(CC)C(=O)N[C@@H]1C[C@H]2c3cccc4[nH]cc(c34)C[C@@H]2N(C)C1`, the Potency entry was “inactive”.

In the case of `NCC(=O)c1ccccc1`, the Potency entry was “inactive”.

`C=C(C)c1cc2cc(C(C)=O)c(O)cc2o1`: the Potency result is “inactive”.

Consider `C/C=C1\C[N@@+]2(C)CC[C@@]34C(=C(C=O)[C@H]1C[C@H]32)Nc1ccccc14`, for which the Potency entry is “inactive”.

For the molecule `Clc1cccc(C(Cl)(Cl)Cl)n1`, the Potency result was “inactive”.

Consider `CCCCCC1C(=O)O[C@H](C)[C@@H](NC(=O)c2cccc(NC=O)c2O)C(=O)OC(C)C1OC(=O)CC(C)C` (stereo not given in full), for which the Potency entry was “inactive”.

Consider `O=C(Nc1ccccc1)N1CC[C@@]2(CCCN(C(=O)Oc3ccccc3)C2)C1`, for which the Potency result was “inactive”.

With `O=C(c1ccco1)N1CCC[C@@]2(CCN(Cc3ccncc3)C2)C1`, the Potency result was “inactive”.

With `Cc1nc2cnc(N3CCNCC3)nc2n(C)c1=O`, the Potency entry is “inactive”.

Regarding `CC1=NCCc2c1[nH]c1cc(O)ccc21`, the Potency result is “inactive”.

Consider `O=C(c1ccncc1)N1CCC2(CC1)CN(Cc1ccccc1)C2`, for which the Potency entry was “inactive”.

As to `CCc1c(C(=O)OC)ncc2[nH]c3cc(OC)c(OC)cc3c12`, the Potency entry was “inactive”.

Turning to `C=C1C([C@@]2(C)C(OC(C)=O)CC(=O)O[C@@](C)(COC(C)=O)C2CC(=O)OC)C(OC=O)C(OC(=O)C(OC(C)=O)C(C)CC)[C@]2(C)C(c3ccoc3)CC(=O)C12O` (stereo not given in full), the Potency entry was “inactive”.

On to `C=C1C/C(=C/C)C(=O)O[C@@H]2CCN3CC=C(COC(=O)[C@]1(C)O)[C@@H]23`, for which the Potency result is “inactive”.

For the molecule `CC(C)C[C@H]1C(=O)N2CCC[C@@H]2[C@@]2(O)O[C@](NC(=O)[C@@H]3C=C4c5cccc6[nH]cc(c56)C[C@@H]4N(C)C3)(C(C)C)C(=O)N12`, the Potency result was “inactive”.

As to `CC1=CCCC2C1(C)CCC(C)C2(C)CC/C(C)=C/C[n+]1cn(C)c2c(N)ncnc21` (stereo not given), the Potency entry is “inactive”.

`C[C@@H]1O[C@H](O[C@@H]2CC[C@@]3(C=O)[C@H]4CC[C@@]5(C)[C@@H](C6=CC(=O)OC6)CC[C@@]5(O)[C@@H]4CC[C@]3(O)C2)C[C@H](O)[C@@H]1O`: the Potency result was “inactive”.

Take `CC(C)(c1ccccc1)c1ccc(O)cc1`: the Potency result is “inactive”.

For `COc1c(CC=C(C)C)c2c(c3oc(=O)c(-c4ccc(O)cc4)c(O)c13)C=CC(C)(C)O2`, the Potency result was “inactive”.

Turning to `O=C(Oc1ccccc1)N1CCC2(CC1)CN(C(c1ccccc1)c1ccccc1)C2`, the Potency was 6.31 µM (active).

With `O=c1cccc2n1CC1CNCC2C1` (stereo not given), the Potency entry is “inactive”.

For the molecule `COCC(=O)N1CCC2(CCCN(Cc3ccncc3)C2)CC1`, the Potency entry was “inactive”.

`C[C@@]12CC[C@H](O)C[C@@H]1CC[C@H]1[C@H]2CC[C@@]2(C)[C@@H](C3=CC(=O)OC3)CC[C@]12O`: the Potency entry was “inactive”.

For `O=C(Oc1ccccc1)N1CCC2(CC1)CN(Cc1ccncc1)C2`, the Potency result is “inactive”.

Take `C[C@]12CC[C@H](O)C[C@@H]1CC[C@H]1[C@H]2CC[C@]2(C)C(=O)CC[C@@H]12`: the Potency result was “inactive”.

Regarding `O=C(Nc1ccccc1)N1CCC2(CC1)CCN(C(=O)Oc1ccccc1)CC2`, the Potency is 10 µM (active).

`c1ccc(CN2CC[C@@]3(CCCNC3)C2)cc1`: the Potency entry is “inactive”.
